Shown are actives, neighbours in structure and some others; about 12% of the full set was active somewhere.
L3MBTL1 inh: L3MBTL1 (human) inhibition | 0.66% of 230,000 active | Potency, µM (series often up to 57.1 µM), hits mostly inhibitors | AlphaScreen L3MBTL1–H3K9me1 peptide binding | Q9Y468; note: nearly all actives have a fitted effect of over 60% in size
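Displacement of a biotinylated histone H3(1-15) peptide monomethylated at Lys9 (75 nM) from L3MBTL1 (50 nM) was measured by AlphaScreen after a 30 min room-temperature compound incubation; cefsulodin titration served as intraplate control.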
G9a block: G9a (human) methyltransferase inhibition; Q96KQ7; Potency, µM (top dose mostly 102 µM), actives largely listed as inhibitors; 8.8% of 350,000 active; G9a H3K9 monomethylation, AlphaScreen, 2 h; note: nearly all actives have a fitted effect of over 75% in size
Target sequence (Q96KQ7 913-1193 limits assumed): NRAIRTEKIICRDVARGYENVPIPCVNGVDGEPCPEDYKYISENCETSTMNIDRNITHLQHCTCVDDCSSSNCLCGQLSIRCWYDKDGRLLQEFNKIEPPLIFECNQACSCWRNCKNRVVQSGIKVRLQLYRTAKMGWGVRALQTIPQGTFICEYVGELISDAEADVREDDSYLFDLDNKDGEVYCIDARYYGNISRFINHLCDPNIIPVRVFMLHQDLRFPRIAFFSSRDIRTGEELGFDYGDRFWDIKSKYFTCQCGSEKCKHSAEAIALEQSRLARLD
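Enzyme 20 nM + cpd, 15 min RT; add b-H3K9 pep 500 nM / SAM 20 uM; 2 h RT; anti-H3K9me1 Ab 0.5 ug/mL + SA donor / anti-rabbit acceptor beads 20 ug/mL each, 10 min; AlphaScreen read.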
BAZ2B block: inhibitors of human BAZ2B bromodomain; AlphaScreen BAZ2B-H3K14Ac peptide displacement; AID 504333; 4.4% of 360,000 active; Potency, µM (top dose mostly 114 µM), usual class: inhibitors; note: nearly all actives have a fitted effect of over 60% in size
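BAZ2B 50 nM plus b-H3(5-23)K14Ac 50 nM, PBS pH 7.4/0.01% Tween-20, 30 min RT; compound added (max 110 uM), 30 min RT; streptavidin donor/Ni-chelate acceptor beads 10 ug/mL final, 20 min dark; AlphaScreen read.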
Sfp inh: blocks B. subtilis Sfp PPTase activity; Biochemical Sfp PPTase activity, qHTS; Potency, µM, most hits filed as inhibitors; 3.5% of 310,000 active; AID 1490;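 note: the enzyme is Sfp with the accession as filed and its product quenches rhodamine fluorescence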
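Compounds were incubated with enzyme (final 15 nM) for 15 min at room temperature before substrate addition started the reaction. Fluorescence at 525 nm excitation, 598 nm emission was recorded immediately and after 30 minutes.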
JMJD2A Tudor: blocks the human JMJD2A Tudor domain; O75164; AlphaScreen JMJD2A-Tudor / H3K4me3 peptide binding; Potency, µM (top dose mostly 114 µM), actives largely listed as inhibitors; 4.4% of 390,000 active; AID 504339; note: nearly all actives have a fitted effect of over 50% in size
HP1b binding inh: inhibitors of HP1-beta chromodomain binding to methylated histone tails | P83916 | AlphaScreen HP1-beta / biotin-H3K9me3 peptide binding | Potency, µM (highest dose often 114 µM), usual class: inhibitors | 0.56% of 390,000 active; note: nearly all actives have a fitted effect of over 70% in size
Target sequence (P83916 whole entry, looked up): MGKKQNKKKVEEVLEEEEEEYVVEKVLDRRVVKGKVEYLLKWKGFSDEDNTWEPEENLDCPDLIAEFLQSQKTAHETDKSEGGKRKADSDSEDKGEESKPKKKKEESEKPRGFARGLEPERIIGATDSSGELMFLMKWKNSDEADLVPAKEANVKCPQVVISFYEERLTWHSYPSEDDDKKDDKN
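HP1-beta protein (50 nM final) preincubated 30 min at room temperature with biotinylated H3(1-18)K9me3 peptide (50 nM) in PBS pH 7.4, 0.01% Tween-20, then compound added for 30 min. AlphaScreen streptavidin donor/nickel chelate acceptor beads (10 ug/mL final), 30 min dark, luminescence read.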
Each line names hits and unclear results; the compound was inactive in the other large screens; ! = not active in a repeat. Calls come from the whole dose curve; as a rule, active = well fitted curve in the direction sought with a large enough effect; inconclusive = small, poorly fitted or top-dose-only effect, or another doubt; inactive = no such curve, though single readings can be large; an effect the other way counts as inactive or inconclusive.

O=S(=O)(O)c1ccc(O)cc1	none (no result: L3MBTL1 inh, BAZ2B block, JMJD2A Tudor, HP1b binding inh)
C#CCOc1ccc(C2C(C(=O)OC)=C(C)NC3=C2C(=O)c2ccccc23)cc1OCC (centres undefined)	G9a block 11µM, BAZ2B block 22µM, JMJD2A Tudor 25µM, HP1b binding inh inconclusive (no result: L3MBTL1 inh, Sfp inh)
Cc1ccc(OCC(O)CN2CCN(Cc3ccc4c(c3)OCO4)CC2)cc1C (centres undefined)	BAZ2B block inconclusive
CC(C)(C)OC(=O)C[C@@H]1C/C=C\C[C@H](CC(=O)N[C@H](CO)Cc2ccccc2)C(=O)N[C@H](C(C)(C)C)COC1=O	none (no result: G9a block, BAZ2B block, Sfp inh)
CC(=O)N1CCN(c2ccccc2NC(=O)c2ccc(Br)o2)CC1	none (no result: L3MBTL1 inh)
CCN(CC)CCC/C(=N\O)C(O)(c1ccccc1)c1ccccc1	G9a block inconclusive
COC(=O)c1ccc(NC(=O)CSc2ccccc2)cc1	JMJD2A Tudor 32µM, HP1b binding inh inconclusive
CCCCN(C(=O)c1ccc(-c2ccc(Cl)cc2)o1)c1c(N)n(CCC)c(=O)[nH]c1=O	G9a block 8.91µM (no result: Sfp inh)
Cc1ccc(NC(=O)C2C3C=CC(O3)C2C(=O)O)cc1C (centres undefined)	BAZ2B block 89.1µM
COc1ccc(CN2CCN(C(=O)c3cccc4ccccc34)CC2)cc1Br	G9a block 28µM, BAZ2B block 50µM, Sfp inh 56µM, JMJD2A Tudor 18µM
CC(=O)Nc1ccc(-c2cn3ccsc3n2)cc1	none (no result: L3MBTL1 inh)
O=C(Nc1ccccc1)N1CCC2(CCNCC2)CC1	none (no result: L3MBTL1 inh, BAZ2B block, JMJD2A Tudor, HP1b binding inh)
CC(=O)N(Cc1cc(=O)[nH]c2ccccc12)c1cccc(C)c1	G9a block inconclusive, Sfp inh 45µM, JMJD2A Tudor 32µM
CCOc1ccc(/C=N/NC(=O)CSc2n[nH]c(=O)[nH]c2=O)cc1OC	none
O=C(N/N=C/c1cc(Cl)ccc1O)c1cccnc1	BAZ2B block 7.94µM, JMJD2A Tudor 44.7µM (no result: G9a block)
O=C1CCCN1CCC1CCN(C2CC(=O)N(c3ccc(Cl)cc3)C2=O)CC1 (centres undefined)	G9a block 11.2µM (no result: L3MBTL1 inh)
CN(C(=O)c1sc2nc(N3CCCC3)c3c(c2c1N)CC(C)(C)OC3)c1ccccc1	G9a block 45µM (no result: L3MBTL1 inh)
CCCCn1c(N)c(N(CCOC)C(=O)c2cnc(C)cn2)c(=O)[nH]c1=O	G9a block 39.8µM (no result: Sfp inh)
COc1ccccc1CNc1cc(-c2ccoc2)ncn1	Sfp inh 28µM (no result: L3MBTL1 inh, BAZ2B block, JMJD2A Tudor, HP1b binding inh)
Cc1cccc(NC(=O)C2C3C=CC(O3)C2C(=O)O)c1 (centres undefined)	G9a block 28.2µM (no result: JMJD2A Tudor, HP1b binding inh)
Fc1ccc(-c2cc(-c3nc(-c4ccccc4)no3)[nH]n2)cc1	none (no result: L3MBTL1 inh, Sfp inh)
CCOc1cc(C2C(C(=O)OC)=C(C)NC3=C2C(=O)c2ccccc23)c(Br)cc1O (centres undefined)	G9a block 16µM, BAZ2B block 22µM, JMJD2A Tudor 35µM, HP1b binding inh inconclusive (no result: L3MBTL1 inh, Sfp inh)
CCN(CC)c1nc2c3c(nc4c(c3c1C#N)CC(=O)N4c1ccc(Cl)cc1)NC(C)=N2	G9a block 35µM, Sfp inh inconclusive
CCOC(=O)c1cnc(Cc2ccccc2)[nH]c1=O	none
COc1cc2c(OC(C)=O)c3c(c(-c4ccc5c(c4)OCO5)c2cc1OC)C(=O)OC3	JMJD2A Tudor 89.1µM!, HP1b binding inh inconclusive
O=C(O)CSc1nnc2c(n1)[nH]c1ccccc12	L3MBTL1 inh inconclusive, G9a block inconclusive, Sfp inh 50µM
Cc1cccc(N(Cc2cc(=O)[nH]c3ccccc23)C(=O)CCl)c1	G9a block 5.6µM, Sfp inh inconclusive, JMJD2A Tudor 56µM (no result: L3MBTL1 inh)
COC(=O)c1cc(N2CCN(C)CC2)nc2ccccc12	G9a block 11.2µM, BAZ2B block inconclusive
Cn1cccc1Cc1nnc(SCC(=O)NCc2ccccc2Cl)n1-c1ccc(F)cc1	G9a block 79.4µM, BAZ2B block inconclusive
COc1ccc(Cl)cc1NC(=O)CSc1ccc(-c2sc(C)nc2C)nn1	none (no result: L3MBTL1 inh, Sfp inh)
O=C(NN=C1CCCCC1)c1ccccc1OCc1ccc(F)cc1	none
CCOC(=O)c1c(NC(=O)Cn2cnc([N+](=O)[O-])n2)sc(C)c1C	G9a block 28µM (no result: L3MBTL1 inh)
C=CC[C@@H]1C=C[C@H](O/N=C(\C)CCN2CCCCc3nc(C)c(C)cc32)[C@H](CO)O1	none (no result: L3MBTL1 inh, G9a block, BAZ2B block, JMJD2A Tudor, HP1b binding inh)
Cc1ccc(NC(=O)COC(=O)c2cccc(C)c2[N+](=O)[O-])cc1S(=O)(=O)N1CCCCC1	none (no result: G9a block, BAZ2B block, Sfp inh)
C[C@@H](NC(=O)c1[nH]cnc1C(=O)Nc1ccon1)c1ccccc1	none (no result: Sfp inh)
CC(CNC(=O)CCC(=O)N1CCOc2ccccc21)c1ccccc1 (centres undefined)	none
CCCCOC(=O)C1C2CCC(O2)C1C(=O)OCC (centres undefined)	none (no result: L3MBTL1 inh, G9a block, BAZ2B block, Sfp inh)
Cc1[nH]c(=O)c(Cc2ccccc2)c(O)c1C#N	none (no result: L3MBTL1 inh, G9a block, BAZ2B block, Sfp inh)
COc1ccc(-n2ncc3c(NCc4ccccn4)ncnc32)cc1	BAZ2B block inconclusive, JMJD2A Tudor 14µM
O=C(NCCc1cscn1)C1CCC(=O)N(Cc2ccc(Cl)cc2)C1 (centres undefined)	G9a block 71µM (no result: L3MBTL1 inh)
CCc1ccc2nc3sc(C(=O)N4CCc5ccccc54)c(N)c3cc2c1	G9a block 50µM (no result: JMJD2A Tudor, HP1b binding inh)
CCOC(=O)C1=C(C)NC(C)=C(C(=O)OCC)C1c1c(F)c(F)c(F)c(F)c1F	none (no result: L3MBTL1 inh, BAZ2B block, Sfp inh, JMJD2A Tudor, HP1b binding inh)
CCOC(=O)c1ccc(-n2c(CCC(=O)O)ccc2-c2cccs2)cc1	G9a block 22µM, BAZ2B block inconclusive, Sfp inh 25µM, JMJD2A Tudor inconclusive, HP1b binding inh inconclusive (no result: L3MBTL1 inh)
CO[C@H]1COC(=O)C/C=C\[C@H](C)[C@@H](OC)COC(=O)[C@H](Cc2ccccc2)NC(=O)C/C=C\[C@@H]1C	none (no result: L3MBTL1 inh, G9a block, BAZ2B block, JMJD2A Tudor, HP1b binding inh)
O=C(O/N=C\c1ccc(N2CCCCC2)c([N+](=O)[O-])c1)c1cccc(Cl)c1	G9a block 28µM, BAZ2B block inconclusive, JMJD2A Tudor inconclusive, HP1b binding inh inconclusive
O=C(COc1ccc(/C=N/NS(=O)(=O)c2ccccc2)cc1)NCc1ccccc1	none
OC(COc1ccc(Cl)cc1)CN1CCN(c2ccccn2)CC1 (centres undefined)	none (no result: L3MBTL1 inh, G9a block, BAZ2B block, Sfp inh)
CC1C(=O)N2CCCc3cc(NS(=O)(=O)c4ccccc4)cc1c32 (centres undefined)	G9a block inconclusive (no result: Sfp inh)
CC(NC(=S)NCCCN1CCOCC1)C12CC3CC(CC(C3)C1)C2 (centres undefined)	G9a block inconclusive (no result: L3MBTL1 inh)
NC(=O)C1CCN(C(=O)c2cc(Cl)c3c(c2)OCCO3)CC1	none (no result: G9a block, BAZ2B block, Sfp inh)
C=Cc1ccc(C(=O)N2CCCC(Nc3ccc4c(c3)OCCO4)C2)cc1 (centres undefined)	G9a block 40µM, BAZ2B block inconclusive, JMJD2A Tudor inconclusive (no result: L3MBTL1 inh)

Screening results from PubChem.
